# Laboratory results taken from PubChem BioAssay AID504834 (National Center for Advancing Translational Sciences (NCATS), 2011).
# About 22,000 (6.9%) of roughly 320,000 compounds were called active. About 27% were inconclusive and are not listed. The entries come from a sample that favours actives as a whole. A number with no mark means an inactive call. Calls come from the whole dose curve; as a rule, active = well fitted inhibition curve with a large enough effect; inconclusive = small, poorly fitted or top-dose-only effect, or another doubt; inactive = no such curve, though single readings can be large or run the other way.
# Assay: Primary qHTS for delayed death inhibitors of the malarial parasite plastid, 96 hour incubation
# Conditions: P. falciparum luciferase reporter growth; series mostly up to 28.7 µM; activity change, negative = inhibition: at the top concentration
# In short: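 Plates of compound plus infected erythrocytes (2% hematocrit, 0.05% parasitemia final) incubate 96 hours, 37 C, 5% CO2. Detection reagent added; reduced luminescence from the parasites' luciferase reporter flags inhibition.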
# % is set by controls: 0 for no effect and ±100 for the full control effect; potency is the fitted concentration of half-maximal effect.
Structure (SMILES),"activity change, negative = inhibition",Potency
O=C(C1CCCN(S(=O)(=O)c2ccccc2)C1)N1CCN(c2ccc(F)cc2)CC1 (stereo not given),107%,
CCOCCCNC(=O)C(NC(=O)CNC(=O)c1ccccc1)c1ccc(OC)cc1 (stereo not given),-7.96%,
COc1ccc(-c2nc(CS(=O)(=O)CC(=O)NCc3cccc(Br)c3)c(C)o2)cc1,0.16%,
O=C(CSc1nnc(CN2CCCC2)n1-c1ccc(F)cc1)c1ccc2c(c1)OCO2,29.9%,
COc1cc(/C=C/CO)cc(OC)c1O[C@@H]1O[C@H](CO)[C@@H](O)[C@H](O)[C@H]1O,-1.35%,
C=CCNC(=O)c1ccc2c3n(nc2c1)-c1ccc(C)cc1CO3,64.3%,
O=[N+]([O-])c1cc([N+](=O)[O-])c(Oc2cc(F)cc(F)c2F)cc1NN1CCCCC1,38.5%,
CCc1cc2c(=O)n(-c3ccccc3)c(SCC(=O)O)nc2s1,12.5%,
O=C(CN1CCC(NC(=O)C2CC2)CC1)Nc1ccccc1[N+](=O)[O-],,0.738 µM (active)
Cc1c(OC(C)C(=O)N[C@@H](Cc2ccccc2)C(=O)O)ccc2c3c(c(=O)oc12)CCCC3 (stereo not given in full),87.3%,
NNC(=O)CNC(c1ccccc1)c1cc(Cl)ccc1NC(=O)c1ccccc1 (stereo not given),244%,
CCN(CC)c1ccc(NC(=O)CN2CCN(c3ccccn3)CC2)cc1,33.8%,
Cc1ccc2nc(COc3ccc(N(C)S(=O)(=O)c4ccccc4)cc3)cc(=O)n2c1,,10.4 µM (active)
O=C(Nc1ccc(O)cc1)c1ccc(NC(=O)c2ccco2)cc1,14.7%,
Cc1ccccc1OCC(=O)NNC(=O)c1cc(S(=O)(=O)N(C)C)ccc1N1CCCC1,4.87%,
COC(=O)c1ccc2ccccc2c1OC1OC(CO)C(O)C(O)C1NC(C)=O (stereo not given),,10.4 µM (active)
CCN1CCN(C(=O)C2CCN(S(=O)(=O)c3cc(Cl)ccc3Cl)CC2)CC1,17.3%,
COc1cccc(/C=N/NC(=O)c2[nH]nc3c2CCc2ccccc2-3)c1O,11.3%,
CC(=O)c1sc(N)nc1C,60.6%,
O=C(CCNC(=O)c1ccc(Br)cc1)NCCCc1ccccc1,20.7%,
CCCOc1ccc(C2NC(=O)NC(c3ccccc3)=C2C(C)=O)cc1OCC (stereo not given),,4.65 µM (active)
CC(C)C(=O)Nc1oc(-c2ccccc2)cc1C#N,,2.08 µM (active)
Cc1cc(C)cc(OCC(=O)NC(C)c2ccccc2)c1 (stereo not given),-4.04%,
CN(C(=O)CCN1C(=O)/C(=C/c2ccccc2F)SC1=S)C1CCS(=O)(=O)C1 (stereo not given),-30.6%,
Clc1ccc2nc3c(c(-c4ccccc4)c2c1)CNCC3,,13.1 µM (active)
Cc1ccc(OCc2nnc(SC3CCc4ccccc4C3=O)n2C)cc1 (stereo not given),,13.1 µM (active)
Cc1nc2c(C(=O)NCc3ccc4c(c3)OCO4)c[nH]n2c(=O)c1Cc1ccccc1F,69.3%,

Structure (SMILES),"activity change, negative = inhibition",Potency
Cc1nc(Cl)cc(N/N=C/c2ccccc2)n1,36%,
COC(=O)C1=C(C)NC2=C(C(=O)c3ccccc32)C1c1ccc(-c2ccc(C(=O)O)cc2)o1 (stereo not given),6.59%,
CNCC(O)c1ccc(O)c(O)c1 (stereo not given),3%,
COc1ccc2c(c1)C(C)=CC(C)(C)N2C(=O)CNCc1ccc2c(c1)OCO2,42.6%,
CCOC(=O)CNc1nc2ccccc2n2c(C)nnc12,-0.978%,
O=C(NCc1cccnc1)c1nc(-c2cccs2)no1,112% [at 5.75 µM],
COc1ccc(C(=O)Nc2ccccc2C(=O)N/N=C/c2ccccc2OC)cc1,-12.8%,
CC(C)CNC(=O)C(=O)NCC(c1ccc2c(c1)OCO2)N1CCOCC1 (stereo not given),80.6%,
COc1ccc(C2=NOC(COC(=O)c3ccc4ccccc4n3)C2)cc1 (stereo not given),18.8%,
Cc1ccc(OCC(=O)N2CCN(C(=O)c3cccnc3)CC2)cc1,477%,
CC(C)c1c(C(=O)N/N=C/c2ccc(-c3ccccc3)cc2)nnn1-c1nonc1N,-22.8%,
CC(=O)c1c(C)[nH]c(C(=O)COC(=O)CCOc2ccc(C)cc2)c1C,-9.72%,
O=C(COc1ccc(Cl)cc1)Nc1ccc2c(c1)OCO2,45.3%,
Cc1ccc(N2CC(C(=O)NCCS(=O)(=O)N3CCN(c4ccccc4)CC3)CC2=O)cc1 (stereo not given),155%,
O=C(NCc1ccccc1)C(c1ccco1)N(C(=O)c1csnn1)c1ccccc1F (stereo not given),2%,
Cc1cccc(OCC(=O)NC(=S)Nc2ccccc2N2CCOCC2)c1,19.3%,
Cc1ccc(S(=O)(=O)N2CCCC2C(=O)NCc2ccco2)cc1 (stereo not given),-13.6% [at 5.75 µM],
COCCNC(=O)C1CCN(C(=O)C2CC(=O)N(c3ccc(C)cc3)C2)CC1 (stereo not given),-12%,
O=C1CN(C(=O)c2cc(F)cc(F)c2)c2ccccc2N1,21.9%,
Cc1nn(CC(=O)N2CCCCC2)c(=O)c2nn(-c3ccccc3)c(C)c12,-25.7%,
Cc1ccc(-n2ncc3c(=O)n(-c4ccc(C)c(C)c4)c(-c4ccco4)nc32)cc1,,9.28 µM (active)
CC(C)[C@@H](NC(=O)OC(C)(C)C)C(=O)NCC1CCC(C(=O)N[C@@H](Cc2ccccc2)C(=O)O)CC1 (stereo not given in full),-3.55%,
O=C(Nc1ccccc1-c1nnn(CC(=O)N2CCN(c3ccccc3)CC2)n1)c1cccs1,,9.28 µM (active)
O=C(NCC(=O)N1CCC2(CC1)NCCc1[nH]cnc12)c1ccc(Br)cc1,39.1%,
Cc1ccc(OCC(=O)NC(C)c2ccccc2)cc1C (stereo not given),,5.22 µM (active)
CC(C)[C@@H](C(=O)O)N(Cc1cccc(CN([C@H](C(=O)O)C(C)C)S(C)(=O)=O)c1)S(C)(=O)=O,-22.1%,
COc1ccc(/C=N\NC(=O)c2sc(N)nc2C)cc1OC,42.8%,

Structure (SMILES),"activity change, negative = inhibition",Potency
O=c1ccc2cc(S(=O)(=O)NCCCc3ccccc3)ccc2[nH]1,37.4%,
Cc1cc(C)c2c(-c3ccc(F)cc3)c(C#N)c(=O)n(C)c2n1,2.64%,
Cc1cnc(NC(=O)c2ccc(Cl)nc2)s1,-12.9%,
O=C(CCN1CCCO1)N1CCCC(N2CCN(c3cccc(C(F)(F)F)c3)CC2)C1 (stereo not given),-24.3%,
O=C(NC(C(=O)NCCN1CCOCC1)C12CC3CC(CC(C3)C1)C2)C1CCCCC1 (stereo not given),-25.7%,
Cc1cc(NC(=O)CCS(=O)(=O)c2ccc(F)cc2)no1,17.5%,
Cc1ccc(C(=O)N/C(=C\c2ccc(F)cc2)C(=O)NCCN2CCOCC2)cc1,,6.57 µM (active)
CCOCCCNC(=O)C(NC(=O)c1ccc(=O)[nH]c1)c1ccc(C)cc1 (stereo not given),-5.48%,
O=C(Nc1ccc2ccccc2c1)Nc1ccc2snnc2c1,,4.65 µM (active)
COCCN(C(=O)CC1CCCCC1)c1c(N)n(CC(C)C)c(=O)[nH]c1=O,-19.9%,
CC(=O)NC(CC(=O)O)c1ccc(F)cc1 (stereo not given),137%,
Cc1ccc(/C=N/NC(=S)Nc2cccc(S(=O)(=O)N(C)C)c2)o1,,6.57 µM (active)
CCOC(=O)C1(C(F)(F)F)N=C(N(C)C)OC(N(C)C)=N1,,4.15 µM (active)
Cc1ccc(C)c(C(=O)N2CCC(n3nccc3NC(=O)C3CC3)CC2)c1,28.5%,
COc1ccccc1NC(=O)CSc1nc2sc3c(c2c(=O)n1-c1ccccc1)CCN(C)C3,,1.65 µM (active)
O=C(Nc1ccc(C(=O)NCc2ccccc2Cl)cc1)C1=CSCCO1,-3.26%,
COc1ccccc1C(=O)NCCC(=O)NN1C(=O)NC2(CCCCC2)C1=O,0.363%,
Cc1ccc(/C=C/C(=O)OCC(=O)Nc2cccnc2Cl)cc1,28.3%,
CC(=O)NCC(O)c1ccc([N+](=O)[O-])cc1 (stereo not given),10.7%,
O=C(CN1CCOCC1)Nc1cc(Cl)ccc1Cl,70.5%,
COc1cc(C2/C(=C(\O)c3ccc4c(c3)CC(C)O4)C(=O)C(=O)N2c2nnc(C)s2)cc(OC)c1OC (stereo not given),-12.3%,
CCOC(=O)c1c(C)[nH]c(C(=O)NCCN2CCOCC2)c1C,7.52%,
CC(C)CCN1CCC(C)(NC(=O)c2ccccc2)C1=O (stereo not given),56.1%,
O=CN1CCN(C(=O)c2ccc(Br)o2)CC1,-8.76%,
CC(=O)NS(=O)(=O)c1ccc2c(c1)Cc1cc(S(=O)(=O)NC(C)=O)ccc1-2,-26.1%,
Nc1nonc1-n1nnc(C(=O)N/N=C/C2CCCCC2)c1-c1ccccc1,12%,
Cn1c(O)c(C=Nc2ccc3c(c2)CCC3)c(=O)n(C)c1=O,-0.84%,

Structure (SMILES),"activity change, negative = inhibition",Potency
C=CCN1C(=O)C(O)(CC(=O)c2ccc(Cl)cc2)c2ccccc21 (stereo not given),,14.7 µM (active)
Cc1[nH]c2ccc(C(=O)N3CCN(C)CC3)cc2c1C,71.1%,
CCCCOC(=O)Nc1sc2nc(C)cc(C)c2c1-n1cccc1,37.7%,
NC(=O)C1CCN(c2nc(-c3cccc(F)c3)cs2)CC1,18%,
COC(=O)c1sc(N)c(C(=O)OC)c1COC(=O)CNS(=O)(=O)c1ccc(C)cc1,7.76%,
CCn1c(SCc2ccc(C)cc2)nnc1-c1nn(-c2ccccc2)ccc1=O,,7.38 µM (active)
O=C(N/N=C/c1ccc(O)c2ccccc12)c1cccnc1,51.5%,
NS(=O)(=O)c1ccc(NC(=S)N2CCCC2)cc1,6.43%,
COc1ccc(CNC(=O)COC(=O)CCS(=O)(=O)c2ccc(C)cc2)cc1OC,3.65%,
Nc1c(C(=O)NCc2ccccc2)nnn1Cc1cccc(Cl)c1,-16.3%,
COc1ccc2oc(C(=O)NCc3ccco3)c(C)c2c1,24.1%,
CCN(CC)CCNC(=O)c1ccc(NC(=O)c2cc(-c3ccncc3)nc3ccccc23)cc1,,8.28 µM (active)
Cc1ccc(S(=O)(=O)CC(=O)NC(C)c2ccccc2)cc1 (stereo not given),-14%,
COC(=O)c1cc(NC(=O)c2ccco2)ccc1N1CCOCC1,71.2%,
COc1ccc(CCNS(=O)(=O)c2cccc([N+](=O)[O-])c2)cc1,2.6%,
Cc1nc(N2CCOCC2)c2c(C)c(C(=O)Nc3ccc(C(F)(F)F)cc3)sc2n1,-2.97%,
COc1cccc(CNC(=O)c2nnn(CC(=O)Nc3cc(C)ccc3C)c2N)c1,,11.7 µM (active)
CCOC(=O)C1CCCN(C(=O)CN(c2ccc(OC)cc2)S(=O)(=O)c2c(C)noc2C)C1 (stereo not given),67.4%,
Cc1ccc(CNC(=O)C2CCCN2S(=O)(=O)c2ccc3c(c2)C(C)(C)C(=O)N3C)cc1 (stereo not given),,1.47 µM (active)
COc1ccc2[nH]c(C(=O)Nc3ccccc3Cl)cc2c1,103%,
O=C(CN1CCN(c2ccc(Cl)cc2)CC1)c1ccccc1,-0.965%,
COc1cccc2cc(C(N)=O)/c(=N\NC(=O)c3ccccc3)oc12,-23.7%,
CC1CCC(N2CC(=O)N(Cc3ccc4c(c3)OCO4)C(c3ccc(F)cc3)C2=O)CC1 (stereo not given),,9.28 µM (active)
COc1cccc(CNC(=O)C2CC(=O)N(C3CCCCCCC3)C2)c1 (stereo not given),14.6%,
